# Inconclusive results are not listed. A number with no mark means an inactive call. Calls of active or inactive are those of the source. Calls come from the whole dose curve; as a rule, active = well fitted inhibition curve with a large enough effect; inconclusive = small, poorly fitted or top-dose-only effect; inactive = flat fitted curve, though single readings scatter.
# Test: P-glycoprotein substrates identified in KB-8-5-11 adenocarcinoma cell line, qHTS therapeutic library screen (AID 1346987); note: nearly all actives have a fitted effect of over 65% in size
# Conditions: KB-8-5-11 (P-gp overexpressing) viability, CellTiter-Glo, 72 h; series mostly up to 44.5 µM; activity change, negative = cytotoxicity: at the top concentration
# Outline: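 KB-8-5-11: colchicine-selected sub-line of KB-3-1 over-expressing P-gp; assay medium lacked colchicine. 72 h drug exposure at 37 degree C, CellTiter-Glo.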
# % is set by controls: 0 for no effect and ±100 for the full control effect; potency is the fitted concentration of half-maximal effect.
SMILES,"activity change, negative = cytotoxicity",Potency,outcome
N#Cc1ccc(C(=O)N2CCC3(CC2)N=C(N)c2c(F)ccc(F)c2N3)cn1,-9.09%,,
C/C=C1\[C@H](O[C@@H]2O[C@H](CO)[C@@H](O)[C@H](O)[C@H]2O)OC=C2C(=O)OCCc3ccc(O)c(c3)Oc3ccc(cc3)CCOC(=O)C[C@H]21,-6.93% [at 17.3 µM],,
CC1=C(C(=O)O[C@@H]2O[C@H](COC3OCC(O)C(O)C3O)[C@@H](O)[C@H](O)[C@H]2O)C(C)(C)CCC1 (stereo partly drawn),-17.3% [at 17.3 µM],,
COC1/C=C/C(C)(O)C(SCC(N)C(=O)O)CC(=O)OC(C)C(C)CC/C=C/1C (stereo not drawn),6.14% [at 17.3 µM],,
COc1cc(N2CCC(N3CCN(C)CC3)CC2)ccc1Nc1ncc(Cl)c(-c2c[nH]c3ccccc23)n1,,0.517 µM (active),
C/C=C/C=C/[C@@H]1O[C@](O)([C@H](CC)C(=O)NC/C=C/C=C(\C)[C@@H](OC)[C@@H](C)C2OC(/C=C/C=C/C=C(\C)C(=O)c3c(O)cc[nH]c3=O)[C@H](O)[C@@H]2O)[C@H](O)[C@H](O)C1(C)C (stereo partly drawn),0.348% [at 17.3 µM],,
CC(C)=CCC[C@](C)(O[C@@H]1O[C@H](CO)[C@@H](O)[C@H](O)[C@H]1O)[C@H]1CC[C@]2(C)[C@@H]1[C@H](O)CC1[C@@]3(C)CC[C@H](O)C(C)(C)C3[C@@H](O[C@@H]3O[C@H](CO)[C@@H](O)[C@H](O)[C@H]3O)C[C@]12C (stereo partly drawn),9.51% [at 17.3 µM],,
O=C(OC[C@H]1O[C@H](O[C@]2(CO)O[C@H](CO)[C@@H](O)[C@@H]2O)[C@H](O)[C@@H](O)[C@@H]1O)c1ccccc1,,,inactive [at 17.3 µM]
COC(=O)CC1CC(c2ccc(O)cc2)=NO1 (stereo not drawn),-16.5%,,
Cc1noc(-c2ccc(-c3ccc(CC(=O)O)cc3)cc2)c1NC(=O)O[C@H](C)c1ccccc1,-8.09%,,
CCN(CC)Cc1ccc(C(=O)N(CCc2ccccc2OC)[C@@H]2CCNC2)cc1,6.96% [at 17.3 µM],,
CC(O)/C=C/C1OC(=O)CC1Nc1ccc(C(=O)O)cc1 (stereo not drawn),,,inactive
C=C[C@H]1C(O[C@@H]2O[C@H](CO)[C@@H](O)[C@H](O)[C@H]2O)OC=C2C(=O)N3CCc4c([nH]c5ccccc45)[C@H]3C[C@H]21 (stereo partly drawn),,,inactive [at 17.3 µM]
Cc1cccc(Oc2cnc(=O)[nH]c2)c1,5.81%,,
Cc1cc(OCc2nnc(SC3CCCC3)n2-c2cccnc2)ccc1-c1ccc(S(C)(=O)=O)cc1,,2.91 µM (active),
CN(C)CC1CCOC1(c1ccccc1)c1ccccc1 (stereo not drawn),-11.1% [at 17.3 µM],,
CC(C)/C=C1\NC(=O)C(C(C)C)n2c1nc1c(c2=O)C=CC=CO1 (stereo not drawn),-12.4%,,
CN(C)C/C=C/C(=O)Nc1cc2c(Nc3ccc(F)c(Cl)c3)ncnc2cc1OC1CCOC1 (stereo not drawn),,14.6 µM (active),
CC(C)C(C(=O)N(C)C(C)C(N)=O)N(C)C(=O)C1CCCN1C(=O)/C=C/C=C/C(O)C(C)O (stereo not drawn),4.34% [at 17.3 µM],,
C[C@H](C(=O)NC1CCCC1)N(C(=O)Cn1nnc(-c2ccc3c(c2)OCO3)n1)C1CCCCC1,-20.8%,,
CC1OC(OC2CCC3(C)C(CCC4(C)C3CC=C3C5CC(C)(C)CCC5(C(=O)OC5OC(CO)C(O)C(O)C5O)CCC34C(=O)O)C2(C)C)C(O)C(O)C1O (stereo not drawn),,,inactive [at 17.3 µM]
CC(C)S(=O)(=O)NC[C@H](C)c1ccc(NC(=O)c2cc(F)cc(F)c2)cc1,-20.4%,,
C/C(=C\C=C\C(C)C1CCC2(C)C3CCC4C(C)(C)C(=O)CCC45CC35CCC12C)C(=O)O (stereo not drawn),8.34% [at 17.3 µM],,
CC(C)=CCC[C@](C)(O[C@@H]1O[C@H](CO)[C@@H](O)[C@H](O)[C@H]1O)[C@H]1CC[C@]2(C)[C@@H]1[C@H](O)CC1[C@@]3(C)CC[C@H](O)C(C)(C)C3[C@@H](O[C@@H]3O[C@H](CO)[C@@H](O)[C@H](O)[C@H]3O[C@@H]3OC[C@@H](O)[C@H](O)[C@H]3O)C[C@]12C (stereo partly drawn),-2.05% [at 9.29 µM],,
CC1CCC2C(C(=O)O)=COC(O[C@@H]3O[C@H](CO)[C@@H](O)[C@H](O)[C@H]3O)C12 (stereo partly drawn),-12.9%,,
C=CC(=O)Nc1cccc(Nc2nc(Nc3ccc(N4CCN(C(C)=O)CC4)cc3OC)ncc2C(F)(F)F)c1,,20.6 µM (active),
CC(C)=CCC/C(C)=C/Cc1ccc(O)c(C2OC(=O)c3cc(C(=O)O)cc(O)c32)c1O (stereo not drawn),-1.65% [at 17.3 µM],,
CC(C)C[C@H](CC(=O)NO)C(=O)N[C@@H](Cc1ccc2ccccc2c1)C(=O)N[C@@H](C)C(=O)NCCN,3.9%,,

# Reference: PubChem BioAssay (NCATS)
